Laboratory results: PubChem BioAssay (NCI)
About 79,000 compounds went through this panel and 15% of them were active in at least one assay; those are over-represented in the sample as a whole. A number with no mark means an inactive call. Active and inactive are the calls of the source. Cut-off read from the data, not from the text of the source: active = growth inhibition above about 70%; inactive = the rest. Where a SMILES comes first, the peptide text is derived from it. The star is where a group is joined. Cbz = O=C(OCc1ccccc1)*

What was measured:
[1] = NCI Yeast Anticancer Drug Screen. Data for the rad50 strain (AID 155);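 note: 0% = growth of vehicle-only cultures of the same strain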; conditions: S. cerevisiae rad50 strain growth inhibition, active compounds read high; at 50.0 µM unless noted
In short: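 Compounds were tested on a yeast strain with an engineered DNA damage repair alteration; the reported value is growth inhibition normalised to vehicle treatment.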

[2] = NCI Yeast Anticancer Drug Screen. Data for the mec2-1 strain (AID 157); conditions: S. cerevisiae mec2-1 strain, active compounds read high; at 50.0 µM unless noted
In short: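 Strain: mec2-1 (DNA repair/cell cycle alteration). Compound exposure, then growth measured; inhibition expressed relative to vehicle.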

[3] = NCI Yeast Anticancer Drug Screen. Data for the sgs1 mgt1 strain (AID 161);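 note: 0% = growth of cultures given vehicle only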; conditions: S. cerevisiae sgs1 mgt1 strain, active compounds read high; at 50.0 µM unless noted
In short: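 Read-out: growth inhibition vs vehicle controls. Cells: mutant yeast strain deficient in DNA damage repair.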

[4] = NCI Yeast Anticancer Drug Screen. Data for the cln2 rad14 strain (AID 165);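 note: 0% = growth equal to vehicle treated cultures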; conditions: S. cerevisiae cln2 rad14 strain, active compounds read high; at 50.0 µM unless noted
In short: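 Compounds are applied to the cln2 rad14 yeast strain, and growth is then compared with that of vehicle-treated cultures to give inhibition.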

[5] = NCI Yeast Anticancer Drug Screen. Data for the bub3 strain (AID 167); conditions: S. cerevisiae bub3 mutant strain, active compounds read high; at 50.0 µM unless noted
In short: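 Growth of a checkpoint-deficient yeast mutant is measured after compound exposure. Values represent inhibition relative to vehicle.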

[6] = NCI Yeast Anticancer Drug Screen. Data for the mlh1 rad18 strain (AID 175); conditions: S. cerevisiae mlh1 rad18 strain growth inhibition, active compounds read high; at 50.0 µM unless noted
In short: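 Read-out is yeast growth inhibition, calculated against vehicle-only controls. The compound was applied to a strain engineered with DNA damage repair alterations.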

Row | SMILES | growth inhibition [1] | growth inhibition [2] | growth inhibition [3] | growth inhibition [4] | growth inhibition [5] | growth inhibition [6]
1 | OCC12c3ccccc3C3c4ccccc4C1C32 (stereo not given) | 10.2% | -17.4% | -4.05% | -31.1% | -18.9% | 0.95%
2 | CCN(CC)CCC(=O)c1ccccc1 | -7.5% | -4.25% | -8.45% | -7.25% | -20.1% | -7.85%
3 | Cc1c(Cl)cccc1NC(=O)C(C)NCC(C)C (stereo not given) | -4.4% | -0.2% | -6.05% | -11.7% | 14.8% | -19.6%
4 | O=c1[nH]c2cc(Cl)ccc2nc1/C(=N\O)C(O)c1ccc([N+](=O)[O-])cc1 (stereo not given) | 8% | 14.2% | -21.2% | -24.6% | -17.2% | -5%
5 | Cc1cc(Cl)ccc1NC(=O)CC/C(CC(=O)C(C)C)=N\NC(=O)C[n+]1ccccc1 | -43.9% | 3.45% | -20.4% | -15.2% | -30.6% | -32.8%
6 | NC(=O)C(=CN1C(=O)CC(=O)NC1=S)C(N)=O | -29.8% | -34% | -11.6% | -13.8% | -26.6% | 13.5%
7 | CC1C(c2ccccc2)OCCN1CN1C(=O)c2ccccc2C1=O (stereo not given) | 10.8% | 17.4% | 12.4% | 21.8% | 17.1% | -3.6%
8 | O=C(O)c1cc(Cl)cc(C(=O)O)n1 | -19.4% | -1.75% | -11.8% | 16.1% | 4.65% | -1.7%
9 | NC(=O)C(Cc1ccccc1)NC(=O)C(Cc1ccccc1)NC(=O)C(Cc1ccccc1)NC(=O)OCc1ccccc1 (stereo not drawn) (Cbz-Phe-Phe-Phe-NH2; configuration not given here) | 25.6% | 7.8% | 17.6% | -12% | -5.2% | 21.9%
10 | Nc1ccc2c(C(F)(F)F)cc(=O)oc2c1 | 14.2% | -2.2% | 8.2% | -29.6% | 8.55% | 8.8%
11 | NC(=O)c1ccccc1OC(=O)Nc1ccc(F)c([N+](=O)[O-])c1 | 3.75% | 26.6% | 12.4% | -1.95% | 20.7% | 12.1%
12 | O=c1cc(Cl)c(=O)n(-c2ccccc2)[nH]1 | 3.5% | -4.75% | -3.25% | -14.6% | 0.9% | 2.7%
13 | CCOC(=O)c1nnsc1N/N=C\c1ccc([N+](=O)[O-])cc1 | -5.05% | -15% | -25.7% | 12.3% | -19.5% | 14.3%
14 | Cc1ccc(-c2c3ccccc3cc3ccccc23)c(C)c1 | 24.9% | -11.1% | -1.5% | -2.8% | 5.25% | 11.8%
15 | O=c1oc(-c2ccccc2)nc2c1sc1nc(-c3ccccc3)oc(=O)c12 | 47.9% | 30.7% | 43.3% | 79.8% (active) | 24.6% | 49.4%
16 | CC(=O)c1cccc(OC(=O)Nc2ccccc2)c1 | 6.45% | -10.2% | 2.5% | 4.3% | -1.45% | 22.4%
17 | CCc1cccc(CC)c1NC(=S)N/C=C(\C#N)S(=O)(=O)c1ccc(C)cc1 | -4.8% | -10.6% | 17.4% | -15.4% | -5.5% | -20.5%
18 | CCCCCCCCC1OC1CCCCCCCCOCC(O)CO (stereo not given) | 18.9% | -9.95% | -1.9% | -1.2% | -0.6% | -1.6%
19 | O=C1NC(N2CCOCC2)=N/C1=C\c1cccs1 | -8.45% | 5.05% | 13.2% | 32.3% | 1.05% | -34%
20 | CCN(Cc1ccccc1)c1nnnn1-c1ccccc1 | -2.5% | -5.25% | 8% | 6.75% | 12.1% | -10.6%
